Assay results taken from PubChem BioAssay.
Records with an inconclusive call do not appear. Unmarked numbers belong to inactive results.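 The calls were made as follows: active = viability at or below 27.92% in each of two runs, the all-compound median minus 4 SD; inconclusive = no clear call, values can overlap the other calls; inactive = the rest.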

Assay: growth suppression of PTEN-deleted HCT116, pilot screen, cell-based, HCT116 clonal line, CellTiter-Glo (AID 824);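 also: 0% = 20 µM Hyamine control and 100% = vehicle cell control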
Conditions: 60 h, at 10 µM, active compounds read low

Row | SMILES | viability [%]
1 | O=C(CSc1nnc2ccccn12)c1ccccc1 | 102
2 | CCOc1ccc(N(CC(=O)OC)S(=O)(=O)c2ccc(OC)c(OC)c2)cc1 | 106
3 | CCCCSc1nc(CCC)cc(=O)[nH]1 | 104
4 | O=C(CN1CCN(Cc2ccccc2F)C1=O)NCc1cccnc1 | 94.6
5 | COc1ccc(OC)c(C(=O)c2ccc(C(=O)O)cc2)c1 | 103
6 | Cc1ccc(C)n1-n1c(C)nc2sc(-c3ccccc3)cc2c1=O | 61
7 | CCn1c(C(=O)N2CCC(C(=O)N3CCN(c4ccccn4)CC3)CC2)cc2sccc21 | 78.2
8 | C=CCSc1nc(N)c2c(C)c(C)sc2n1 | 92.4
9 | COc1ccc(OCCSc2nc3ccccc3n2CC(=O)O)cc1 | 94.8
10 | Cc1nnc(SCC(=O)NCc2ccccc2)s1 | 102
11 | Clc1ccc(SCCCCn2ccnc2)cc1 | 65.7
12 | CC1(C)Oc2ccc3ccc(=O)oc3c2C(N2CCCCC2)C1O (centres undefined) | 98.2
13 | CSCCC(N=CC1=C(O)CC(C)(C)CC1=O)C(=O)O (centres undefined) | 99.9
14 | COc1ccc(C)cc1NC(=O)C1CCN(S(=O)(=O)c2cccc3cccnc23)CC1 | 86
15 | CCOc1ccc(-c2nnc(SCC(=O)N3CCN(c4ccccc4)CC3)o2)cc1 | 97.3
16 | CCCOc1ccc2ccccc2c1/C=N/n1cnnc1 | 80.9
17 | O=C(Cn1cc2c(n1)CCCCC2)N1CCc2ccccc21 | 81
18 | CCn1cc(C(=O)N2CCOCC2)c(=O)c2cc(S(=O)(=O)N(C)C3CCCCC3)ccc21 | 95.8
19 | COCCn1c(SCC(=O)Nc2ccc3c(c2)OCCO3)nc2c(c1=O)SC(C)C2 (centres undefined) | 95.8
20 | CC(C)CCN(C)C1CCN(S(=O)(=O)c2ccc(F)cc2)CC1 | 98.5
21 | COc1ccccc1-n1c(=O)[nH]c2c(C(N)=O)nc(-c3cccnc3)nc21 | 67.7
22 | Cn1c(/C=N/n2cnnc2)nc2ccccc21 | 94.2
23 | CN1CCN(CCCNC(=O)Cn2ncc3c4ccccc4n(C)c3c2=O)CC1 | 100
24 | CCOc1ccc(N(CC(=O)NCc2ccco2)S(=O)(=O)c2ccc(OC)c(OC)c2)cc1 | 90.4
